An excerpt weighted towards active compounds, which were near 2.3% of everything screened.
Jurkat NFkB inh: inhibitors of the PMA/ionomycin-induced NF-kB reporter in Jurkat cells; PMA/ionomycin-induced NF-kB luciferase reporter, luminescence; inhibition, % at 4 µM; actives 0.53% (n = 330,000); in the data active = inhibition above about 50%
697 NFkB inh: lowers PMA/ionomycin-induced NF-kB signal in 697 B cells; 697 B-cell NF-kB luciferase reporter, 16 h; inhibition, % at 4 µM; actives 0.33% (n = 330,000); AID 435022; in the data active = inhibition above about 35%
MITF TRPM1 inh: inhibitors of MITF-driven TRPM1 promoter in melanoma cells; SK-MEL-5 TRPM1 promoter luciferase, 24 h; inhibition, % at 12.5 µM; actives 0.83% (n = 330,000);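 active = mean inhibition across replicates of 60% or more, whatever share of single replicates reaches that level; inconclusive = some that reach 60%, reason not given; inactive = mean inhibition across replicates below 60%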
Gli-Sufu block: blocks Gli-Sufu signaling in a luciferase reporter; inhibition, % at 5 µM; AID 588413; Sufu-KO-LIGHT fibroblasts, Gli luciferase reporter luminescence; actives 0.74% (n = 340,000);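 active = inhibition above about 55%, limit read from the data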
Shn3 inh set2: inhibitors of Schnurri-3 3'UTR reporter in osteoblasts; inhibition, % at 12.5 µM; actives 0.52% (n = 360,000); Clone20 osteoblast Shn3 3'UTR firefly luciferase, 24 h; AID 588674;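 active = mean inhibition of at least 75% with every replicate also reaching 75%; inconclusive = mean inhibition at least 75% but some replicate below; inactive = mean inhibition below 75%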
EBV LMP1 NFkB: inhibitors of Epstein-Barr LMP1-induced NF-kappaB reporter; inhibition, % at 12.5 µM; LMP1-induced NF-kappaB luciferase reporter cells, luminescence; actives 0.69% (n = 350,000); AID 504558; in the data active = inhibition above about 41%; inconclusive = no clear call, values can overlap the other calls
Gli-Sufu confirm: Gli-SUFU antagonism confirmation, single concentration; shares compounds with Gli-Sufu block; Sufu-KO-LIGHT cells, Gli luciferase reporter, luminescence; inhibition, % at 5 µM; actives 40% (n = 2,500);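 active = mean inhibition at 5 µM reaching about 45%, limit read from the data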
SufuKO cytotox: cytotoxicity counter-screen for Gli-SUFU antagonists | cytotoxicity, % at 5 µM | shares compounds with Gli-Sufu block | Sufu-KO-LIGHT cells cytotoxicity, ATP luminescence | actives 32% (n = 2,500);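 active = mean cytotoxicity at 5 µM above about 25%, limit read from the data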;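 note: cells exposed to compound overnight for roughly 16 to 18 hours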
Wnt3a counter: counter-screen for Gli-SUFU antagonists: Wnt3a reporter inhibition. shares compounds with Gli-Sufu block. Wnt-LIGHT cells, Wnt3a-driven luciferase reporter, luminescence. inhibition, % at 6.25 µM. actives 20% (n = 2,500). AID 651995;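 active = mean inhibition above about 25%, limit read from the data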
A number is an active result; n = inactive; u = inconclusive; x = not tested or not shown.

SMILES | Jurkat NFkB inh | 697 NFkB inh | MITF TRPM1 inh | Gli-Sufu block | Shn3 inh set2 | EBV LMP1 NFkB | Gli-Sufu confirm | SufuKO cytotox | Wnt3a counter
Cc1ccc2c(c1)c(C)cc[n+]2Cc1ccccc1 | n | n | n | 58 | n | n | 60 | 30 | n
Cc1c(C(=O)O/N=C(\N)c2ccccn2)cccc1[N+](=O)[O-] | n | n | n | n | n | n | x | x | x
Clc1ccc(-c2cn(-c3ccccc3)c3[n+]2CCS3)cc1 | n | n | n | 55.9 | n | n | 56.5 | n | n
C=CCNC(=O)c1onc(CSc2ccc(OC)cc2)c1C(=O)O | x | x | n | n | n | n | x | x | x
O=c1c2cc(NC(=S)N3CCCCC3)ccc2nc2n1CCCCC2 | n | n | n | n | n | n | x | x | x
CC(C)CC(OC(=O)c1cccs1)C(=O)NCc1cccs1 (stereo not drawn) | n | n | n | n | n | n | x | x | x
CN1CCN(CCCNC(=O)CCCOc2cc(=O)n(C)c3ccccc23)CC1 | n | n | n | n | n | n | x | x | x
COc1ccc2c(c1)c(CC(=O)OCC(=O)O)c(C)n2C(=O)c1ccc(Cl)cc1 | n | n | n | n | n | n | x | x | x
Cc1ccc(NC(=O)C2CCN(S(=O)(=O)c3c(C)n[nH]c3C)CC2)c(C)c1 | n | n | n | n | n | n | x | x | x
Cc1ccc(N2CC(C(=O)Nc3nc4ccc(S(C)(=O)=O)cc4s3)CC2=O)cc1C (stereo not drawn) | n | n | n | n | n | n | n | n | n
COc1ccc(-c2cc(C)no2)cc1S(=O)(=O)NCC(C)c1ccccc1 (stereo not drawn) | n | n | n | 76 | n | n | n | n | n
Cc1cnn2c(C3CC3)ccnc12 | n | n | n | 58 | n | n | n | n | n
Cc1ccc(NC(Cc2cc(C)no2)c2ccccc2)cc1 (stereo not drawn) | n | n | n | n | n | n | x | x | x
COc1ccc(-c2nc3ccc([N+](=O)[O-])cc3[nH]2)cc1 | x | x | n | n | n | n | x | x | x
COc1ccc(NC(=O)CN(C)C(=O)c2cc(S(=O)(=O)N(C)C)ccc2N2CCCC2)cc1 | n | n | n | n | n | n | x | x | x
CCCCn1c(=O)[nH]c(=O)c2c1nc(CN(C)Cc1cccc(OC)c1OC)n2CCC | x | x | n | 63 | n | n | n | n | n
COc1cc(C(=O)OCC(=O)c2c[nH]c3ccccc23)ccc1OCC(=O)N1CCOCC1 | n | n | n | n | n | n | x | x | x
Cc1ccc[n+](CC(=O)Nc2cc(C(F)(F)F)ccc2Cl)c1 | n | n | n | n | n | n | x | x | x
COc1cccc(NC(=S)/C(=C(\[O-])c2cc(C)n(-c3ccccc3F)c2C)[n+]2ccc(N(C)C)cc2)c1 | n | n | n | 60 | n | n | 57 | 33 | n
O=c1c2c(n3nnnc3n1Cc1ccccc1)-c1ccccc1CC21CCCC1 | n | n | n | n | n | n | x | x | x
O=C(N[C@H]1C/C=C\C[C@@H](CC(=O)N(CCO)Cc2ccccc2)C(=O)NC[C@H](c2ccccc2)OC1=O)OCC1c2ccccc2-c2ccccc21 | n | n | x | 58.5 | n | n | 58.5 | n | 34.0
CCOc1cc(/C=C2/NC(=O)N(Cc3ccccc3F)C2=O)ccc1O | n | n | n | 74 | n | n | 71 | n | 45
Cc1csc(=Nc2c(C)n(C)n(-c3ccccc3)c2=O)n1Cc1ccccc1 | n | n | n | n | n | n | x | x | x
COc1ccc2c(c1)c(CC(=O)OCC(N)=O)c(C)n2C(=O)c1ccc(Cl)cc1 | n | n | n | 64 | n | n | n | n | n
O=[N+]([O-])c1ccc(/C=N/Nc2ncccc2[N+](=O)[O-])s1 | n | n | n | n | n | n | x | x | x
SMILES | Jurkat NFkB inh | 697 NFkB inh | MITF TRPM1 inh | Gli-Sufu block | Shn3 inh set2 | EBV LMP1 NFkB | Gli-Sufu confirm | SufuKO cytotox | Wnt3a counter
O=C(Cn1ncc2ccccc21)N1CCN(c2cccc(C(F)(F)F)c2)CC1 | n | n | n | 55.9 | n | n | n | n | n
Cc1cc(C(=O)COc2cccnc2[N+](=O)[O-])c(C)n1Cc1cccs1 | n | n | n | 71 | n | n | n | n | 49
O=C(NC(=S)Nc1ccccc1N1CCOCC1)c1cccc([N+](=O)[O-])c1 | n | n | n | n | n | n | x | x | x
Cc1nc(Nc2ccc(F)cc2)nc(Nc2ccc(F)cc2)c1[N+](=O)[O-] | n | n | n | n | n | n | n | n | 42
COc1ccc(C(=O)C=CNNC(=O)c2ccc(Cl)cc2)cc1 | n | n | n | n | n | n | x | x | x
COc1ccccc1Nc1nc(-c2c(C)nc3ncccn23)cs1 | x | x | n | 55 | n | n | 68 | 59 | 28
CCOC(=O)CN(C(=O)CSc1nnc(C)n1-c1ccccc1)c1ccccc1 | n | n | n | n | n | n | x | x | x
CC(C)c1ccc(NC(=O)CCCC(=O)NCCc2ccccc2)cc1 | n | n | n | n | n | n | n | n | n
CC(C)(C)C(=O)c1cnc(Nc2ccccc2Cl)s1 | n | n | n | n | n | n | x | x | x
COc1cc2c(cc1OC)CN(C(=O)c1ccc(S(=O)(=O)N(C)c3ccccc3)cc1)CC2 | n | n | n | n | n | n | x | x | x
O=C(Cc1cccs1)Nc1ccc2c(c1)C(=O)OC2 | n | n | n | 99 | n | n | n | n | n
O=[N+]([O-])c1ccc2ncnc(N3CCN(Cc4ccc5c(c4)OCO5)CC3)c2c1 | n | n | n | 68 | n | 42 | n | 26 | n
COc1ccc(Nc2ncc(C(=O)N3CCN(Cc4ccccc4)CC3)c3ccccc23)cc1 | n | n | n | 99 | n | n | n | n | n
O=C(C[C@@H]1C/C=C\C[C@@H](NC(=O)OCC2c3ccccc3-c3ccccc32)C(=O)OC[C@@H](Cc2ccccc2)NC1=O)NCCO | n | n | n | n | n | n | 61.7 | 28.0 | n
CN1CCN(c2ccc(-c3ccnn3C(=O)Nc3cccc(C(F)(F)F)c3)cc2)CC1 | n | n | n | n | n | n | x | x | x
Cc1c(C(=O)N2CCCC2)sc(NC(=O)c2cccc(Cl)c2)c1C#N | n | n | n | n | n | n | x | x | x
CCn1c(NC(=O)C(C)C)c(-c2ccccc2)c(=O)c2ccccc21 | n | n | x | n | n | x | x | x | x
